# Laboratory results from the supplement of paper PMC3334620.
# The full ranking holds about 33,000 sequences; the median of “E-score (-0.5 to 0.5)” is about -0.012, and the highest 2% start at about 0.27. This excerpt belongs to a sample that is enriched for the highest values.
# Target: T1, Vhr1 (UniProt P40522)
# T1 sequence: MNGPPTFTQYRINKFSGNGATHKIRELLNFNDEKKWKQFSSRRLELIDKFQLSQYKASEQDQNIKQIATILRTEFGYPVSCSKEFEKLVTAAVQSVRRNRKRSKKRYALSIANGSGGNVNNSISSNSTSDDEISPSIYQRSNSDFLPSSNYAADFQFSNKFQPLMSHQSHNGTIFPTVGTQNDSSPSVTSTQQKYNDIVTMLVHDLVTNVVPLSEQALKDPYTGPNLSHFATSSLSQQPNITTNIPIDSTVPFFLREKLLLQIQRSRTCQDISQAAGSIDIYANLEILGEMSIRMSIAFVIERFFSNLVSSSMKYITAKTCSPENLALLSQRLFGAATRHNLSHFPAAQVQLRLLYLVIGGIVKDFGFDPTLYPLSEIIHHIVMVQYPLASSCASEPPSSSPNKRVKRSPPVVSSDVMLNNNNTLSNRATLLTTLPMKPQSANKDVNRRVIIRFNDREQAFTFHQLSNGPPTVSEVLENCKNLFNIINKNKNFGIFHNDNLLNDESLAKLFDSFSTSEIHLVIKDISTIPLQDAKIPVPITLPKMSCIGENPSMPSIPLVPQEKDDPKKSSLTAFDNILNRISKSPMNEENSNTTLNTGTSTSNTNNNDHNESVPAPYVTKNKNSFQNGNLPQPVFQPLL
# Test: PBM E-score (8-mer binding enrichment) (E-score (-0.5 to 0.5)); higher = stronger / more preferred TF binding
# Details: protein concentration: 200 nM; construct: GST-full length
# Outline: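 The E-score, a modified Wilcoxon-Mann-Whitney statistic, was computed by the Universal PBM Analysis Suite for every ungapped eight-base word pooled with its reverse complement. Scans behind it were normalised with masliner after bound GST-tagged yeast transcription factors were detected with fluorescent anti-GST. The proteins, at about 100-200 nM, had been applied to universal all-10-mer Agilent arrays made double-stranded by primer extension.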
row,Sequence,PBM E-score
1,CACACCTC,0.285
2,GCAATTCC,-0.163
3,ACAGCGAT,-0.04
4,ATAGTTGA,0.0409
5,CAAGGGCA,-0.168
6,CAGTATCC,0.124
7,CCGACTGC,0.126
8,ACCGCGCC,-0.0598
9,ATGTCTCA,0.297
10,CAACCGCG,0.3
11,AATCATAC,0.4
12,GGTCGACC,0.32
13,ATTCATTC,0.165
14,CAGCGAGC,0.135
15,ACTCGCCT,0.0445
16,GTGTGTGA,0.298
17,CCACCTGG,-0.0837
18,CAGATTCG,0.069
19,AGGAGTCG,0.339
20,GCATGCGA,0.159
21,CAGACTCG,0.0994
22,CTGATTCA,0.341

row,Sequence,PBM E-score
1,CCAGGCAA,-0.034
2,AGACCTCT,-0.143
3,ATGAGTCG,0.462
4,ATTATTGC,-0.0063
5,AGTCAGCC,0.402
6,CATACCCA,0.271
7,GCTTTATA,-0.261
8,GCCTTCAC,-0.0812
9,ACGAGTCC,0.0781
10,TGGTTCAA,0.289
11,TAGTCAGA,0.258
12,AGGAGTGA,0.00535
13,CAAGTTCC,-0.216
14,CGACTCAC,0.448
15,AGTACTCA,0.171
16,AAGTCACA,0.246
17,GGTTGTGA,0.143
18,CGTAGTCA,0.372
19,CCGAGTAA,0.0614
20,TGAGTCCA,0.3
21,GCTATGAC,0.201
22,ATTAGCTA,0.0108

row,Sequence,PBM E-score
1,AAAGACGC,-0.154
2,AGTGAGAC,0.0195
3,TGCACGCA,-0.0577
4,AACTCACG,0.109
5,AGAGACTG,0.0515
6,GACAGCTC,-0.0639
7,AGTCACGG,0.417
8,ACTGGCGA,0.124
9,AATAAAGC,-0.176
10,CAGTGTGA,0.285
11,CGGGAGTA,0.00502
12,CCACACTC,-0.0226
13,CTCGACTA,0.163
14,CCCGCCGC,0.36
15,CGCTCCCC,-0.16
16,ACGACTAT,0.195
17,CAACCATC,0.0512
18,CGCGACTA,0.391
19,AGTGAGTA,0.192
20,CGCGATTA,0.162
21,GCAGAACA,0.091
22,CGTGACCC,0.141

row,Sequence,PBM E-score
1,GACCCGCA,0.109
2,CAAAGCCG,-0.295
3,AGTGAGTG,0.00138
4,CTGGTAAC,0.0684
5,AATCATAA,0.131
6,AATGCTCA,0.021
7,GAAGAAAA,-0.221
8,TCGCAGCA,0.0961
9,GCAATGAC,0.103
10,CGTCATAG,-0.155
11,CCGTCATA,0.139
12,CAACAACG,0.087
13,CGTACTAA,0.153
14,AATGCTGA,0.027
15,AGTAGTTG,0.29
16,ATTCACTG,-0.0337
17,CTGATGAC,0.19
18,GACTACCC,0.254
19,ATCTGTTA,-0.0428
20,CTGCAGAA,0.0335
21,CACCTGCA,0.0182
22,CGAGTCGA,0.224

row,Sequence,PBM E-score
1,ATAGCAAG,0.161
2,GGTGTCCA,-0.0191
3,CTGGCAAG,-0.21
4,ATGAAACC,0.137
5,AGGAGTTG,-0.00747
6,GATATCGA,-0.0237
7,AAGAGTGG,-0.0723
8,AACAGACA,0.285
9,AATCACGT,0.225
10,AACTCACC,0.224
11,CCCGCCCA,0.301
12,ACCACCCA,0.192
13,GCTCATCC,0.0555
14,AGTCATCA,0.439
15,AGAAGCGA,-0.0198
16,CACCATGA,0.143
17,AAGAAGCT,-0.191
18,ATCAGACC,0.0881
19,GGATCAAC,-0.0769
20,CTAATGAG,0.0521
21,ACTGACTA,0.295
